Among the data in ChEMBL document CHEMBL4513216, “Probing the Open Global Health Chemical Diversity Library for Multistage-Active Starting Points for Next-Generation Antimalarials” (ACS Infect Dis, 2020) are INHIBITION values, retold here.

Among all 69,000 compounds or so, about 8,600 (12%) showed an effect of 50% or more. Only a selection was taken, and strong results are over-represented in it overall.

This test concerns Plasmodium berghei. Put plainly: Screen against P. berghei liver stage (PbLuc), transformed with Luciferase, at 10uM. The class given is functional, HepG2. The note with it: tested at 10 uM.
With `O=C(COc1ccc2c(c1)OCC2O)NCc1ccco1` (configuration not stated), the INHIBITION is reported as 10.6%. As to `Cn1ccc(NC(=O)CN2C[C@@H]3CC[C@H]2CN(S(C)(=O)=O)C3)n1`, the INHIBITION came to 53.3%. On to `Cc1cc(Nc2cnccn2)nc(C2CCCN(CCO)C2)n1` (configuration not stated), for which the INHIBITION came out at 1.62%.

As to `COCC(=O)N(Cc1cccc(C)c1)Cc1ccccc1OC`, the INHIBITION was found to be 51.7%.

On to `Cc1ccc(CNc2cc(C(=O)N3CCOCC3)nc(C)n2)cc1`, for which the INHIBITION is -3.72%. `CN(C)C(=O)CNC(=O)CCn1ncc2c(Cl)cccc21`: the INHIBITION came out at -15.8%. In the case of `Cc1cccc(Oc2ccccc2CNC(=O)C2CCC(=O)NC2)c1` (configuration not stated) it was 37.9%.

On to `CN1CCCCC12CCN(C(=O)c1cccn1C)CC2`, for which the INHIBITION is 50.7%. As for `CCCc1cc(CNc2cc(CCC)nc3ccnn23)on1`, the INHIBITION was 53.5%. The result for `Cc1cc(C)nc(NC2CC(=O)N(C)C2)n1` (configuration not stated) reads 63.3%; that for `CC(C)Nc1cccc(CNC(=O)N2CCC(N3CC=CC3)C2)c1` (configuration not stated), 19.4%. `Cc1nc(CN2CCCC(NCc3cnc(C(C)(C)C)s3)C2)no1` (configuration not stated): the INHIBITION amounted to -19.6%. Take `CN(CCCOc1ccccc1Cl)C(=O)CN1C[C@H]2CC[C@@H](CC1=O)N2`: the INHIBITION came to 17%. As for `COc1ccc(C2=NOC(CC#N)C2)cc1` (configuration not stated), the INHIBITION was 45.8%. Consider `O=C(O)c1cn(CC2CCCN(c3ccc4ccccc4n3)C2)nn1` (configuration not stated), for which the INHIBITION turned out to be 46.6%. Take `CN(C)CCNC(=O)c1sc2ccccc2c1C1CCC(CN)CC1` (configuration not stated): the INHIBITION was found to be -77.3%.

As to `Cc1nccn1-c1cccc(N2CCC(OCC3CCCCO3)CC2)n1` (configuration not stated), the INHIBITION was 95.9%. Take `Cc1ccc(CCc2nc(C3CCOC3)no2)o1` (configuration not stated): the INHIBITION was found to be 29%.

In the case of `CC(O)(CCc1ccccc1)CNC(=O)c1ccc(F)cc1` (configuration not stated), the INHIBITION is listed as 26.8%. On to `CC(=O)N1CCOC2(CCCN(Cc3ccc(Cl)c(C(F)(F)F)c3)C2)C1` (configuration not stated), for which the INHIBITION turned out to be 30.3%. Take `CCN(C(=O)c1ccc2nnc(C3CCN(C)C3)n2c1)C(C)C` (configuration not stated): the INHIBITION is 27.6%. Turning to `CS(=O)(=O)N1C[C@H](C(=O)Nc2cccnc2)[C@@H]2CCO[C@@H]2C1`, the INHIBITION was -7.7%. `COc1ccc(CNC(=O)CCSCc2csc(C)n2)cn1`: the INHIBITION is reported as -12.2%. As to `Cc1nc(CN(C)C2CCN(CC(=O)N3CCOCC3)C2)no1` (configuration not stated), the INHIBITION is 17.3%.

`CC(C)C(=O)Nc1ccc(C(O)Cn2nc(-c3cccs3)oc2=O)cc1` (configuration not stated): the INHIBITION is 8.9%. As for `Cc1oc2c(c1C(=O)N1CC[C@H](O)[C@]3(CCCO3)C1)CCCC2`, the INHIBITION is listed as 3.75%. In the case of `CC(NC(=O)NCC1(O)CCC1)c1ccc(OCC2CC2)c(F)c1` (configuration not stated), the INHIBITION is 13.4%. In the case of `CNc1cc(N2CCCC2CNCc2ccco2)ncn1` (configuration not stated), the INHIBITION stood at 59.8%. The result for `CCc1cnccc1C(=O)NC1CCN(C(=O)OC)CC1` reads -7.16%; that for `COC(=O)c1ccc(CNC(=O)Nc2ccc(=O)n(C)c2)cc1`, 59.3%. For the compound `Cc1ccc(Oc2c(F)cccc2OC[C@@H](N)CC(C)C)cc1`, the INHIBITION came to 79.6%. In the case of `COc1ccc(CN(CC2CCCO2)c2nc3c(s2)c(C)nn3C)cc1` (configuration not stated), the INHIBITION is listed as 87.1%.

`OCc1csc(N2CCCC(COc3cccc(F)c3)C2)n1` (configuration not stated): the INHIBITION is 39.9%. For `CC(C)Nc1ncnc2c1CCNCC2`, the INHIBITION was 43.8%.

Take `CCN1CCCC1CNCc1cc2cc(C)c(C)cc2[nH]c1=O` (configuration not stated): the INHIBITION amounted to -29.9%. For `COc1cccc(OCCCc2cncc(C(N)=O)c2)c1`, the INHIBITION is -10.3%. In the case of `Cc1occc1C(=O)N1CCC2(CCN(Cc3cccs3)C2)CC1`, the INHIBITION turned out to be -33.9%. On to `O=C1N(CCO)CCCC12CCN(Cc1noc(C3CCCC3)n1)C2` (configuration not stated), for which the INHIBITION amounted to 22.7%.

For `COc1ccc(CN(C)[C@@H]2CN(S(=O)(=O)C(C)C)C[C@H]2O)cc1`, the INHIBITION amounted to 2.15%. Turning to `Cc1ccc(S(=O)(=O)N2CCN(CCCn3ccnc3)CC2)cc1`, the INHIBITION stood at 81%. Take `CCN(CC)C(=O)CSc1sc2c(O)cc(=O)[nH]c2c1C(N)=O`: the INHIBITION stood at 4.07%. In the case of `O=C(N[C@@H]1CN(Cc2ccccc2)C[C@@H]2CCCO[C@@H]21)C1CC1` it was 6.38%. As to `CCN(Cc1cccc2c1OCO2)CC1CCCO1` (configuration not stated), the INHIBITION is on record as 50.5%. Turning to `Cn1cccc1C(=O)NCc1cn2c(n1)CN(c1ncccn1)CC2`, the INHIBITION is -0.453%. With `CCN1CCNC(=O)C12CCN(C(=O)Cc1ccsc1)CC2`, the INHIBITION is on record as -23.1%. `O=S(=O)(N1CCCC1)N1CC(c2ccnc(Nc3ccccn3)n2)C1`: the INHIBITION amounted to 26.7%. As for `Cn1cc(CN2CCCC3(COCCN(Cc4c[nH]nn4)C3)C2)cn1` (configuration not stated), the INHIBITION is listed as -6.23%.

Regarding `CN(CC(=O)NC(C)(C)C)C(=O)C1CC(c2cccc(F)c2)=NO1` (configuration not stated), the INHIBITION was determined as -29.1%. For `Cn1cc(N2CCCC(NCc3cccc4c3OCCCO4)C2)cn1` (configuration not stated), the INHIBITION is listed as 11.1%. As for `Cn1nnc2c(N3CC(C(=O)NCCC4=CCCCC4)C3)ncnc21`, the INHIBITION amounted to -19.1%. The result for `CC(C)C1CN(C(=O)c2cc(=O)[nH]c(=O)[nH]2)CCCN1CC1CC1` (configuration not stated) reads 74.8%; that for `Cn1cc(C(=O)N(Cc2ccco2)Cc2cccs2)ccc1=O`, 34%; that for `Cc1cc(CN2C[C@@H](C)[C@@]3(CCN(C)C3=O)C2)oc1C`, 65.9%. For `Cc1nc(CN2C(=O)CCC23CCN(Cc2ccco2)CC3)cs1`, the INHIBITION is reported as 3.17%. On to `COc1ccc(CN2CC[C@@H]3CN(S(C)(=O)=O)CCO[C@@H]3C2)cc1`, for which the INHIBITION was found to be -0.804%. `CN1CCN([C@H]2COC[C@@H]3CN(Cc4cccnc4)C[C@@H]32)CC1`: the INHIBITION turned out to be 57.9%. In the case of `COCC1CC2(CCN(CC3CC3)CC2)CN1Cc1csc(C)n1` (configuration not stated), the INHIBITION is on record as 37.8%.
